Where “and” joins values, the source holds several entries; their conditions need not be identical. Equal values may be shown once. Screen size: about 5,500 compounds; about 2,000 (36%) were called active. About 18% were inconclusive and are not listed. The list shows a part of the results. Values without a mark were called inactive. Cut-off read from the data, not from the text of the source: active = normalized growth mostly below about 0.91 (no sharp cut-off); inconclusive = no clear call, values can overlap the other calls; inactive = mostly above about 0.92.
Assay: chemical genetic growth profiling, strain panel (AID 1159580);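 note: tested at 20 µM; growth read once vehicle control cultures reached saturation at 30 °C; 1 = growth at the plate median or of vehicle wells; lower values mean less growth of the strain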
Conditions: S. cerevisiae deletion strains, growth OD

COC(=O)NC(=S)Nc1ccccc1NC(=S)NC(=O)OC
normalized growth (locus YAL013W, strain DEP1, hits give low values): 1
normalized growth (locus YAL021C, strain ccr4, hits give low values): 0.92
normalized growth (locus YAL026C, strain drs2, hits give low values): 0.975
normalized growth (locus YAL030W, strain snc1, hits give low values): 0.986
normalized growth (locus YBL061C, strain skt5, hits give low values): 0.99
normalized growth (locus YBR009C, strain hhf1, hits give low values): 0.973
normalized growth (locus YBR021W, strain FUR4, hits give low values): 1.02
normalized growth (locus YBR023C, strain chs3, hits give low values): 0.966
normalized growth (locus YBR171W, strain sec66, hits give low values): 0.974
normalized growth (locus YBR229C, strain ROT2, hits give low values): 1
normalized growth (locus YBR231C, strain swc5, hits give low values): 1
normalized growth (locus YBR279W, strain paf1, hits give low values): 0.983
normalized growth (locus YCL011C, strain gbp2, hits give low values): 0.978
normalized growth (locus YCL016C, strain dcc1, hits give low values): 0.974
normalized growth (locus YCL029C, strain bik1, hits give low values): 1.03
normalized growth (locus YCL069W, strain vba3, hits give low values): 0.978
normalized growth (locus YCR088W, strain abp1, hits give low values): 0.975
normalized growth (locus YDL005C, strain med2, hits give low values): 0.963
normalized growth (locus YDL035C, strain GPR1, hits give low values): 0.992
normalized growth (locus YDL040C, strain nat1, hits give low values): 0.973
normalized growth (locus YDL074C, strain BRE1, hits give low values): 1.03
normalized growth (locus YDL101C, strain DUN1, hits give low values): 1.02
normalized growth (locus YDL134C, strain PPH21, hits give low values): 1
normalized growth (locus YDL185W, strain tfp1, hits give low values): 1
normalized growth (locus YDL192W, strain arf1, hits give low values): 1.01
normalized growth (locus YDR001C, strain nth1, hits give low values): 0.976
normalized growth (locus YDR069C, strain doa4, hits give low values): 0.909
normalized growth (locus YDR101C, strain arx1, hits give low values): 1.01
normalized growth (locus YDR137W, strain rgp1, hits give low values): 0.945
normalized growth (locus YDR150W, strain NUM1, hits give low values): 0.996
normalized growth (locus YDR159W, strain sac3, hits give low values): 0.969
normalized growth (locus YDR162C, strain NBP2, hits give low values): 1.01
normalized growth (locus YDR195W, strain ref2): 1.04
normalized growth (locus YDR297W, strain sur2, hits give low values): 0.984
normalized growth (locus YDR318W, strain mcm21, hits give low values): 1.02
normalized growth (locus YDR334W, strain swr1, hits give low values): 0.972
normalized growth (locus YDR335W, strain msn5, hits give low values): 0.97
normalized growth (locus YDR388W, hits give low values): 1.02
normalized growth (locus YDR392W, strain spt3, hits give low values): 0.724 (active)
normalized growth (locus YDR502C, strain sam2, hits give low values): 0.993
normalized growth (locus YEL003W, strain gim4, hits give low values): 0.959
normalized growth (locus YEL037C, strain rad23, hits give low values): 0.973
normalized growth (locus YEL061C, strain CIN8 (second series), hits give low values): 0.979
normalized growth (locus YEL061C, strain CIN8, hits give low values): 0.996
normalized growth (locus YER015W, strain faa2, hits give low values): 0.981
normalized growth (locus YER016W, strain bim1, hits give low values): 0.963
normalized growth (locus YER110C, hits give low values): 1.02
normalized growth (locus YER111C, strain swi4, hits give low values): 0.958
normalized growth (locus YER155C, strain BEM2 (second series), hits give low values): 0.753 (active)
normalized growth (locus YER155C, strain BEM2, hits give low values): 1.01
normalized growth (locus YER167W, strain BCK2, hits give low values): 0.977
normalized growth (locus YFR010W, strain ubp6, hits give low values): 0.984
normalized growth (locus YGL078C, strain dbp3, hits give low values): 0.982
normalized growth (locus YGL086W, strain mad1, hits give low values): 0.997
normalized growth (locus YGL167C, strain pmr1, hits give low values): 0.976
normalized growth (locus YGL173C, strain kem1, hits give low values): 0.985
normalized growth (locus YGL227W, strain vid30, hits give low values): 0.977
normalized growth (locus YGL240W, strain doc1, hits give low values): 0.972
normalized growth (locus YGL248W, strain PDE1, hits give low values): 1.01
normalized growth (locus YGL253W, strain hxk2, hits give low values): 1
normalized growth (locus YGR078C, strain PAC10, hits give low values): 0.996
normalized growth (locus YGR135W, strain pre9, hits give low values): 1
normalized growth (locus YGR229C, strain SMI1, hits give low values): 0.986
normalized growth (locus YGR252W, strain gcn5, hits give low values): 0.981
normalized growth (locus YHR013C, strain ard1, hits give low values): 0.886
normalized growth (locus YHR027C, strain rpn1, hits give low values): 0.985
normalized growth (locus YHR030C, strain SLT2, hits give low values): 0.997 and 0.983
normalized growth (locus YHR079C, strain IRE1 (second series), hits give low values): 1.02
normalized growth (locus YHR079C, strain IRE1, hits give low values): 0.938
normalized growth (locus YHR094C, strain hxt1, hits give low values): 1.01
normalized growth (locus YHR129C, strain ARP1, hits give low values): 1.01
normalized growth (locus YHR142W, strain chs7, hits give low values): 0.943
normalized growth (locus YHR200W, strain rpn10, hits give low values): 1.01
normalized growth (locus YIL066C, strain RNR3, hits give low values): 1.01
normalized growth (locus YIL073C, strain SPO22, hits give low values): 0.999
normalized growth (locus YIL125W, strain kgd1, hits give low values): 0.998
normalized growth (locus YIR030C, strain dcg1, hits give low values): 1.02
normalized growth (locus YJL092W, strain hpr5, hits give low values): 0.977
normalized growth (locus YJL095W, strain BCK1 (second series), hits give low values): 0.978
normalized growth (locus YJL095W, strain BCK1, hits give low values): 1.04 and 0.967
normalized growth (locus YJL115W, strain asf1, hits give low values): 0.966
normalized growth (locus YJL129C, strain trk1, hits give low values): 0.939
normalized growth (locus YJL134W, strain LCB3, hits give low values): 1
normalized growth (locus YJL154C, strain vps35, hits give low values): 0.963
normalized growth (locus YJL164C, strain tpk1, hits give low values): 0.965
normalized growth (locus YJL166W, strain qcr8, hits give low values): 0.979
normalized growth (locus YJL168C, strain set2, hits give low values): 1.02
normalized growth (locus YJL187C, strain SWE1 (second series), hits give low values): 1.04
normalized growth (locus YJL187C, strain SWE1, hits give low values): 0.986
normalized growth (locus YJR043C, strain POL32, hits give low values): 1.04
normalized growth (locus YJR066W, strain TOR1, hits give low values): 0.87

— PubChem BioAssay AID1159580 (chemical genetic matrix, 2015)
